PI5P4Ka inh = blocks human PI5P4K alpha kinase activity; PI5P4Kalpha enzyme, ADP-Glo luminescence, 60 min; stronger effect = lower value; max response, %; AID 652105; 330,000 tested, 1.2% active; P48426; active = max response of -50% or lower; inconclusive = between -30% and -50%; inactive = -30% or higher; note: value at the top dose of about 77 µM; % is set by controls: 0 for no effect and ±100 for the full control effect
Target sequence (P48426 whole entry, looked up): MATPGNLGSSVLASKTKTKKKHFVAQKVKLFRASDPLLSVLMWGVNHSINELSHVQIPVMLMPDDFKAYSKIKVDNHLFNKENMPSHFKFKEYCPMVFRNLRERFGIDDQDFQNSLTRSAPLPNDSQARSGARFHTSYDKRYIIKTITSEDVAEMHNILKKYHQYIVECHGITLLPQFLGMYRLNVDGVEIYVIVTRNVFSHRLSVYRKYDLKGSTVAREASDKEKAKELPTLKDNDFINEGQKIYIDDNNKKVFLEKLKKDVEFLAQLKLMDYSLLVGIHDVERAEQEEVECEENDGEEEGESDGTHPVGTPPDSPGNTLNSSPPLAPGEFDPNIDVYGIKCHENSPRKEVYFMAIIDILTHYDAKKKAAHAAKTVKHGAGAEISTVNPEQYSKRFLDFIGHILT
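PI5P4Kalpha ADP-Glo assay; 5 microM ATP final; 60 min RT reaction; HEPES pH 7.4/EGTA/CHAPS, 5% DMSO; controls lacking substrate or enzyme; luminescent end-point.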
JMJD2A Tudor = JMJD2A Tudor domain (human) inhibition; AlphaScreen JMJD2A-Tudor / H3K4me3 peptide binding; Potency, µM (top dose mostly 114 µM), inactives show at the top dose activity change, negative = inhibition, hits mostly inhibitors; AID 504339; O75164; 390,000 tested, 4.4% active; note: potency is the fitted concentration of half-maximal effect; % is set by controls: 0 for no effect and ±100 for the full control effect; nearly all actives have a fitted effect of over 50% in size
BAZ2B block = inhibitors of human BAZ2B bromodomain; Potency, µM (titrated, usually from 114 µM), for inactives: at the top dose activity change, negative = inhibition, usual class: inhibitors; Q9UIF8; 360,000 tested, 4.4% active; AlphaScreen BAZ2B-H3K14Ac peptide displacement; AID 504333; note: potency is the fitted concentration of half-maximal effect; % is set by controls: 0 for no effect and ±100 for the full control effect; nearly all actives have a fitted effect of over 60% in size
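AlphaScreen displacement: compounds (up to 110uM) incubated 30 min at room temperature with a preformed 50 nM BAZ2B/50 nM biotinylated H3K14Ac peptide complex in PBS pH 7.4 with Tween-20. Donor and acceptor beads at 10 ug/mL final added, 20 min light-protected before reading.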
PLK1 PBD inh = inhibitors of human PLK1 polo-box domain binding. P53350. Plk1 PBD binding of FITC phosphopeptide, fluorescence polarization. Potency, µM, inactives show max response, negative = inhibition, actives largely listed as inhibitors. 360,000 tested, 2.8% active; note: potency is the fitted concentration of half-maximal effect; series mostly up to about 57 µM; % is set by controls: 0 for no effect and ±100 for the full control effect; nearly all actives have a fitted effect of over 65% in size
HP1b chromo inh = inhibitors of HP1-beta chromodomain binding to methylated histone tails; P83916; AlphaScreen HP1-beta / biotin-H3K9me3 peptide binding; AID 540317; 390,000 tested, 0.56% active; Potency, µM (highest dose often 114 µM), for the others: top-dose activity change, negative = inhibition, usual class: inhibitors; note: potency is the fitted concentration of half-maximal effect; nearly all actives have a fitted effect of over 70% in size
Target sequence (P83916 whole entry, looked up): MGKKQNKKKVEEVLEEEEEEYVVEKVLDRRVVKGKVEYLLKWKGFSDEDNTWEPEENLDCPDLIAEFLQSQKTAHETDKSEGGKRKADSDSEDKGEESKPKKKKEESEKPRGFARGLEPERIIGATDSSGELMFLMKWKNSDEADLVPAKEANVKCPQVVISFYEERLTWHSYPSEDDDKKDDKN
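AlphaScreen: HP1-beta (50 nM) preformed 30 min with biotin-H3(1-18)K9me3 peptide (50 nM) in PBS pH 7.4, 0.01% Tween-20. Compound added for 30 min at RT, then streptavidin donor/nickel chelate acceptor beads (10 ug/mL) for 30 min.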
G9a inh = G9a (human) methyltransferase inhibition. G9a H3K9 monomethylation, AlphaScreen, 2 h. Q96KQ7. 350,000 tested, 8.8% active. Potency, µM (highest dose often 102 µM), without a hit: at the top dose activity, negative = inhibition, hits mostly inhibitors; note: potency is the fitted concentration of half-maximal effect; % is set by controls: 0 for no effect and ±100 for the full control effect; nearly all actives have a fitted effect of over 75% in size
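Step 1: enzyme (final 20 nM) with compound, 15 min RT. Step 2: substrate peptide 500 nM and SAM 20 uM, 2 h RT. Step 3: anti-H3K9me1 antibody and AlphaScreen beads, 10 min, then plate read.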
Starred values were filed as active, the others as inactive; ? = inconclusive; . = not tested or not shown; [ ] = another dose, or the depositor's remark. This is a sample that favours compounds with a hit; in the whole collection about 12% have one here. Unless noted, calls come from the whole dose curve; as a rule, active = well fitted curve in the direction sought with a large enough effect; inconclusive = small, poorly fitted or top-dose-only effect, or another doubt; inactive = no such curve, though single readings can be large; an effect the other way counts as inactive or inconclusive.

SMILES	PI5P4Ka inh	JMJD2A Tudor	BAZ2B block	PLK1 PBD inh	HP1b chromo inh	G9a inh
CCOC(=O)CN1C(=O)S/C(=C/c2ccc(OCc3ccc(C(=O)O)cc3)cc2)C1=O	-3	?	50µM*	?	59%	14%[2.33 µM]
CCN1/C(=C/c2ccc3ccccc3[n+]2CCCS(=O)(=O)[O-])C=Cc2cc(C)ccc21	-28	-11%	45µM*	-5%	-15%	10µM*
CCN(C(=O)c1cc(S(=O)(=O)N2CCc3ccccc32)cn1C)c1cccc(C)c1	.	-15%	-4%	.	43%	-4%[59 µM]
c1ccc(C2NCCc3ccccc32)cc1 (stereo not drawn)	1	?	-1%	27µM*	22%	-5%
COc1cccc(C2c3c(ncn(-c4ccccc4)c3=N)Oc3ccc4ccccc4c32)c1 (stereo not drawn)	.	56µM*	.	.	.	.
COc1cccc(-c2cc(=O)c3cc(NC(=O)c4ccc(Cl)cc4)ccc3[nH]2)c1	-2	-15%	-28%	-16%	13%	50µM*
COc1cc(NC(=O)c2cccc(Cl)c2)c(OC)cc1NC(=O)CN1CCOCC1	7	?	?	-4%	15%	45µM*
Cc1ccc(NC(=O)Cn2c(=O)n(Cc3ccccc3)c(=O)c3sc4ccccc4c32)cc1	.	-11%	1%	.	30%	-11%[59 µM]
COC(=O)c1ccc(C)c(N(CCO)CCO)c1	.	0%	-4%	0%	42%	25µM*
CCSc1ncccc1-c1nc2ccccc2[nH]1	-4	-6%	8%	-2%	.	-9%[59 µM]
Cc1nc(CN2CCCCC2)c(O)c(=O)[nH]1	-25	25µM*	.	-7%	-16%	.
CSc1ncccc1-c1nc2ccccc2[nH]1	-9	-9%[57.1 µM]	11%	-19%	1%	10µM*
Cc1cccc(NC(=O)CSc2nnc(-c3ccncc3)n2CC2CCCO2)c1 (stereo not drawn)	6	-4%	-1%	-1%	14%	13%[59 µM]
O=[N+]([O-])c1ccc(-c2cn(-c3ccc(Cl)cc3)c(=S)[nH]2)cc1	-23	-3%	6%	-6%	25%	?
CCOc1ccc(NC(=O)CN2CCN(CC(=O)Nc3ccc(F)cc3F)CC2)cc1	.	-13%	-6%	.	16%[57 µM]	-39%[59 µM]
C/C(=N\NC(=O)c1nnn(-c2nonc2N)c1CN(C)c1ccccc1)c1ccccn1	2	22µM*	8.9µM*	-2%	35%	49%[59 µM]
CCOc1c(Br)cc(C(N)=O)cc1OC	-4	56µM*	-11%	?	-18%	-2%
Cc1ccc(C(C)C)cc1OCCOCCN1CCCC1	-8	7.1µM*	?	1%	?	13µM*
COc1ccc(C2=NN(C(N)=S)C(c3ccccc3)C2)cc1 (stereo not drawn)	1	-21%	?	-7%	-6%	?
COc1ccc(-c2[nH]ncc2N=Nc2ccccc2)cc1	22	28µM*	35µM*	-10%	?	50µM*
COc1cc2c(cc1OC)CN(C(=O)CN1CCN(S(=O)(=O)c3ccccc3)CC1)CC2	0	-20%	-9%	3%	25%	.
Oc1ccc(Br)cc1-c1n[nH]c(=S)n1Cc1ccccc1	-9	?	-23%	-25%	16%	6.3µM*
COc1ccc(-n2c(CCC(=O)O)ccc2-c2ccccc2)cc1	-2	-20%	?	-2%	14%	50µM*
CCc1ccc(NS(=O)(=O)c2ccc3oc(=O)c4ncn(CC)c4c3c2)cc1	.	-25%	?	.	4%	10µM*
Nc1ccc2c(c1Cl)C(=O)c1ccc(N)c(Cl)c1C2=O	-2	56µM*	56µM*	?	15%	25µM*
SMILES	PI5P4Ka inh	JMJD2A Tudor	BAZ2B block	PLK1 PBD inh	HP1b chromo inh	G9a inh
Cc1ccc(S(=O)(=O)Cc2ccc(C(=O)N3CCCCCC3)o2)cc1	3	-28%	3%	-27%	20%	-7%
COC(=O)c1cc2sccc2n1CC(=O)Nc1ccc(OC)c(OC)c1OC	.	-6%	0%	-5%	-5%	-32%[59 µM]
COc1cccc(N/N=C/c2cccc(Br)c2O)c1	20	-31%	?	-10%	?	2.2µM*
O=C(NNc1cccc([N+](=O)[O-])c1)/C(=C\c1cccnc1)NC(=O)c1ccccc1	-15	-8%	-24%	-1%	24%	50µM*
N#CC(c1cccc(Cl)c1)c1ccc2c(C(F)(F)F)cc(C(F)(F)F)nc2n1 (stereo not drawn)	-13	28µM*	10µM*	-16%	10µM*	14µM*
CCc1c(C2(O)CCCCC2)[nH]c2cnccc12	-1	-11%	-36%	-15%	26%	-28%[0.501 µM]
O=C(Cn1cnc2c(nc3n2CCCCC3)c1=O)Nc1ccc(F)cc1	.	3%	3%	.	39%	-5%[59 µM]
CC1=C(C(=O)Nc2ccc(C)cc2Cl)C2(CCCCC2)OC1=O	.	1%	-2%	.	21%	-33%[59 µM]
O=C(Nc1ccc2nc(-c3ccco3)c(-c3ccco3)nc2c1)NC1CC1	-75*	20µM*	11µM*	?	35µM*	?
O=C(Nc1cccc(-c2nc3ccccc3o2)c1)c1cccc2c(Cl)cccc12	.	-5%	-19%	.	19%	4%[59 µM]
CC(=O)N1c2ccc(S(=O)(=O)NCC3CCC(C(=O)NC4CCC(C)CC4)CC3)cc2CC1C (stereo not drawn)	3	-18%	0%	-8%	25%	-8%
O=C(O)c1cccc(-n2cccc2/C=C2/NC(=O)N(Cc3ccccc3F)C2=O)c1	-6	-17%[11.4 µM]	50µM*	-23%	-26%	45µM*
CC(C)c1onc(C(=O)NCCc2ccccc2)c1[N+](=O)[O-]	3	-16%	4%	-13%	21%	50µM*
Oc1oc(C=Nc2ccc(F)cc2F)c2ccccc12	-3	-19%	?	-4%	48%	5µM*
CCOC(=O)C1=C(COC(=O)[C@H](C)NS(=O)(=O)c2ccc(NC(C)=O)cc2)NC(=O)NC1C (stereo partly drawn)	-3	-3%	2%	-2%	34%	21%[12.7 µM]
CC1(c2ccc3ccccc3c2)NC(=O)N(CC(=O)N2CCN(c3ccccc3O)CC2)C1=O (stereo not drawn)	3	-29%	-27%	-15%	3%	5%
COc1cc(-c2noc(C)c2C#CC2(N)CCCCC2)cc(OC)c1OC	9	-24%	?	-9%	24%	14µM*
Cc1ccccc1CNC(=O)C(C)N(c1ccccc1)S(C)(=O)=O (stereo not drawn)	.	5%	1%	.	36%	0%[59 µM]
